We go through 40 compounds from PubChem BioAssay (NCATS).

Structures are written as SMILES. Records with an inconclusive call do not appear. A call without a number means that no potency is given here. More than one record can exist for a structure, and the calls need not agree. Activity calls are given as the source filed them. Calls come from the whole dose curve; as a rule, active = well fitted cell-killing curve with a large enough effect; inconclusive = small, poorly fitted or top-dose-only effect, or effect the other way; inactive = flat fitted curve, though single readings scatter.
Potency is the fitted concentration of half-maximal effect.

This experiment has as its system CAOV3. Description: Primary qHTS to identify gynecologic anti-cancer compounds using libraries of approved drugs and bioactive compounds (AID 1345084). Note: nearly all actives have a fitted effect of over 55% in size. The following applies: Gynecologic cancer cell panel viability, ATPlite luminescence, 48 h; series mostly up to 57.5 µM. An excerpt:
National Center for Advancing Translational Sciences [NCATS] Assay Overview: Chemotherapeutic drug responses vary from cancer to cancer and from patient to patient. These variations could be caused by a number of factors including patient genomic background, tumor mutations, tumor heterogeneity, and aspects of drug treatment. Chemotherapeutic drug resistance is also a common issue and can lead to ineffective treatment and patient death. Here we have profiled the cell killing effects of thousands of compounds to characterize the responses in three gynecological cancers, identify cancer-selective compounds, and understand the diversity of responses to these compounds from pan-cancer suppressors to single cell line selective compounds. In this assay, we screened a 7,914 compound drug library that included approved drug and bioactive compounds in six ovarian, three cervical, and […] placental cancer cell lines using the ATPlite assay for cell viability. […] The cervical cancer cell lines included HeLa, Ca Ski, and C-33 A. The placental cancer cell lines included JEG-3. HEK 293T cells were used as the control cell line to determine the selectivity index. ATPlite is a luminescence based assay reliant on the conversion of a luciferase substrate to light in the presence of ATP. As a cytotoxic compound will suppress growth and decrease the number of cells, the concentration of ATP will decrease, and less light signal will be detected in the well.
Assay Protocol Summary: 1,000 cells in 4 uL of media were dispensed into white, solid bottom 1536-well plates using a Multidrop Combi (Thermo Scientific). The Assay plates were incubated for 16 hours at 37 C with 5% CO2 in assay plates, followed by the addition of 23 nL of DMSO or drug dissolved in DMSO. Each compound was assayed in five concentrations (0.092, 0.46, 2.3, 11.5, and 57.5 uM), using the automated Wako 1536 Pin Tool workstation and incubated at 37 C with 5% CO2 48 hours. 4 uL of ATPlite, the ATP monitoring reagent, was then added to the each well of the assay plates using the Multidrop Combi reagent dispenser followed by incubation for 15 minutes at room temperature. The resulting luminescence was measured using the ViewLux plate reader.
In general terms: qHTS replaces the single test concentration by a dilution series.
`OC[C@H]1O[C@@H](OCCc2ccc(O)cc2)[C@H](O)[C@@H](O)[C@H]1O`: the Potency result is “inactive”. On the same count and under the same terms, the entry for `C[C@H](c1ccc(F)cc1CCCC(=O)O)N(c1cc(F)ccc1F)S(=O)(=O)c1ccc(Cl)cc1` is “inactive”. Same read-out and setting: the entry for `O=C(CO)N1CCC(c2[nH]nc(-c3ccc(Cl)cc3)c2-c2ccncn2)CC1` is “inactive”; for `Cn1c(=O)c(-c2c(Cl)cccc2Cl)cc2cnc(Nc3cccc(C(=O)O)c3)nc21` it is “inactive”; for `O=C(CCCN1CCN(c2ccc(F)cc2)CC1)NC1c2ccccc2CSc2ccccc21` (stereo not given) it is “inactive”. For `Nc1ccc(-c2ccc3ncc4ccc(=O)n(-c5cccc(C(F)(F)F)c5)c4c3c2)cn1`, the Potency was 0.631 µM (active). In the case of `Cc1cc(C(C)Nc2ccccc2)c2nc(N3CCOCC3)cc(=O)n2c1` (stereo not given), the Potency entry was “inactive”. For the compound `Nc1[nH]nc2nnc(-c3c(-c4ccccc4)nn4ccccc34)cc12`, the Potency entry was “inactive”. The same measure, in the same setting: the entry for `COc1ccc(CCC(=O)Nc2nc3ccc(Cl)cc3s2)cc1OC` is “inactive”; for `N#CC1(c2cccc(C(=O)Nc3cc(Oc4ccc5nc(NC(=O)C6CC6)sc5n4)ccc3F)c2Cl)CC1` it is 11.2 µM (active). Turning to `Cc1ccc2c(c1)C(=O)[C@]1(O)CCN(c3ccccc3)C1=N2`, the Potency result was “inactive”. Still for that read-out and setting: the entry for `COc1cc(Nc2nc3ccccc3nc2NS(=O)(=O)c2ccc(NC(=O)c3ccc(C)c(OC)c3)cc2)cc(OC)c1` is “inactive”.

With `c1ccc(-c2oc3ncnc(NC[C@@H]4CCCO4)c3c2-c2ccccc2)cc1`, the Potency result was “inactive”. The same measure, in the same setting: then `C[C@@H]1C[C@H]2[C@@H]3CCC4=CC(=O)C=C[C@]4(C)[C@@]3(F)[C@@H](O)C[C@]2(C)[C@@]1(O)C(=O)CO`, with “inactive”.

Turning to `CCC(=O)N1CCN(c2ccc(-n3c(=O)ccc4cnc5ccc(-c6cnc7ccccc7c6)cc5c43)cc2C(F)(F)F)CC1`, the activity change, negative = cytotoxicity was -22.6% [at 11.6 µM] (inactive).

Regarding `CN[C@@H](C)[C@H]1[C@H](O)C[C@@]2(C)[C@@H]3CC[C@H]4C(C)(C)[C@@H](NC)CC[C@@]45C[C@@]35CC[C@]12C`, the activity change, negative = cytotoxicity is 7.65% [at 11.6 µM] (inactive).

For `Cc1ccccc1C(C(=O)NC1CCCCC1)N(C(=O)CNc1ccc(C#N)cc1)c1cccc(F)c1` (stereo not given), the Potency result is “inactive”. With `Cc1ccccc1-n1c(Cn2nc(-c3cccc(O)c3)c3c(N)ncnc32)nc2cccc(C)c2c1=O`, the Potency result is “inactive”. Still for that read-out and setting: the entry for `CN(C)c1ccc(-c2nc3ncc(Cl)c(N4CCN(CC(=O)Nc5nccs5)CC4)c3[nH]2)cc1` is “inactive”. For the compound `Cc1cnc(CNC(=O)c2c(=O)c3ccc(N4CCCN(C)CC4)nc3n3c2sc2ccccc23)cn1`, the activity change, negative = cytotoxicity was -1.16% [at 11.6 µM] (inactive). For `CN1CCN(c2cccc(Nc3nc4c(-c5ccc(S(C)(=O)=O)cc5)cccn4n3)c2)CC1`, the Potency result is “inactive”.

As for `Cc1cc2c(cc1C1(c3ccc(C(=O)O)cn3)CC1)C(C)(C)CCC2(C)C`, the Potency entry was “inactive”. On the same count and under the same terms, the entry for `CNC(=O)c1c(-c2ccc(F)cc2)oc2cc(N(CCO)S(C)(=O)=O)c(C3CC3)cc12` is “inactive”; for `COc1ccc(-c2ccc3ncc4c(c3c2)n(-c2ccc(N3CCNCC3)c(C(F)(F)F)c2)c(=O)n4C)cn1` it is 2.51 µM (active); for `Cc1c(C(=O)Nc2ccc(N3C[C@@H](C)O[C@@H](C)C3)nc2)cccc1-c1ccc(OC(F)(F)F)cc1` it is “inactive”.

`CNC(=O)c1ccc2c(C(=Nc3cccc(CN(C)C)c3)c3ccccc3)c(O)[nH]c2c1`: the Potency entry is “inactive”. The same measure, in the same setting: the entry for `c1cc(OCCN2CCCCC2)cc(-c2n[nH]c3ccc(-c4ncn[nH]4)cc23)c1` is “inactive”.

With `NC(=O)c1ccc(N(C(N)=O)c2c(F)cccc2F)nc1-c1ccc(F)cc1F`, the Potency entry is “inactive”. `CNC(=O)c1cc(Oc2ccc(NC(=O)Nc3ccc(Cl)c(C(F)(F)F)c3)c(F)c2)ccn1`: the Potency result is “inactive”. The same measure, in the same setting: then `CCCCn1c(=O)n(Cc2ccccc2F)c(=O)c2[nH]c(Cc3ccc(NC(C)=O)cc3)nc21`, with “inactive”; and `Cc1cccc2c1CC[C@H](CN1CCC(c3c(Cl)cccc3Cl)CC1)C[C@@H]2O`, with “inactive”.

For `CC(=O)Nc1cccc(-n2c(=O)n(C3CC3)c(=O)c3c(Nc4ccc(I)cc4F)n(C)c(=O)c(C)c32)c1`, the Potency entry is “inactive”.

For the compound `CS(=O)(=O)c1ccc(C2=C(c3ccccc3)C(=O)OC2)cc1`, the Potency entry was “inactive”. The same measure, in the same setting: the entry for `COc1nc(C)cnc1NS(=O)(=O)c1cccnc1-c1ccc(-c2nnco2)cc1` is “inactive”; for `CC[C@H](CC#N)OC(=O)N[C@@H](C)c1cccc(NC(=O)Nc2ccc(-c3cnco3)c(OC)c2)c1` it is “inactive”; for `C[C@@H](NC(=O)c1ncnc(N)c1Cl)c1ncc(C(=O)Nc2cc(C(F)(F)F)c(Cl)cn2)s1` it is “inactive”. As to `COc1cc2ncnc(Nc3cc(Br)c(O)c(Br)c3)c2cc1OC`, the Potency entry was “inactive”. On the same count and under the same terms, then `COc1ccc(-c2nc3ccc(C4=NNC(=O)CC4C)cc3[nH]2)cc1` (stereo not given), with 17.8 µM (active) and inactive; and `CCN(CCO)CCCOc1ccc2c(Nc3cc(CC(=O)Nc4cccc(F)c4)[nH]n3)ncnc2c1`, with “inactive”. The same measure, in the same setting: the entry for `Cc1cc(-c2ncc(CC(=O)Nc3ccc(-c4cnccn4)cn3)cc2C)ccn1` is “inactive”.
